Out of some 20,000 compounds screened, about 85 (0.4%) were called active.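 Rule for the calls: active = cell survival signal 2 SD away from solvent-only control wells, confirmed on one or two retests; inactive = the rest.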 Many of the other results were omitted from the sample, so actives are more common in it than they were.

23 molecules from PubChem BioAssay AID1347385 (Zoeller Lab, School of Medicine, Boston University, 2020) can be followed below.

This experiment is described as follows: phospholipid synthesis inhibitors, CHO cells, primary screen, ZR-82 cells, Enamine library, screen 3 (AID 1347385).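 Note: 3 h compound exposure then viability read about one day after UV.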 The following applies: ZR-82 CHO cells, pyrene fatty acid UV survival, CellTiter Blue, peroxisome-deficient CHO-K1 mutant line, plus DGAT-1, DGAT-2 and ACAT inhibitors; at 10 µM unless noted.
In the case of `COc1ccc(C2=CC(c3ccc(OC)cc3)n3nnnc3N2)cc1` (stereo not drawn), the outcome was inactive.

In the case of `C=CCNC(=S)NN=C1c2ccccc2-c2ccccc21`, the outcome was inactive. With `O=P1(Nc2cc(C(F)(F)F)ccc2Cl)C=C(c2ccccc2)OC(c2ccccc2)=C1` the entry was “inactive”; with `COc1ccc(-c2noc(CSc3ncccn3)n2)cc1OC`, “inactive”. For `COc1ccc(OC)c(C2CC(c3ccco3)=NN2S(C)(=O)=O)c1` (stereo not drawn) the value was “inactive”; for `O=C(CSc1nc2ccccc2nc1SCC(=O)c1cc2ccccc2o1)c1cc2ccccc2o1`, “inactive”. As to `O=S1(=O)CCC(NS(=O)(=O)c2ccc(Cl)c(Cl)c2)C1` (stereo not drawn), the outcome was inactive. In the case of `CCCc1ccc(C2=C(C)SC3=NS(=O)(=O)CCN32)cc1`, the outcome was inactive.

For `CC(C)=CCC/C(C)=C/C=N/Nc1ccc([N+](=O)[O-])cc1`, the outcome is “inactive [setting not given]”.

Take `C(=N\n1c(-c2ccco2)csc1=NC1CCCCC1)/c1ccccn1`: the outcome was “inactive [setting not given]”. Regarding `C=CCN=c1scc(-c2ccc(OC)cc2)n1/N=C/c1ccc(OC(F)F)cc1`, the outcome was “inactive [setting not given]”. For `O=c1oc2cc(O)c(Cl)cc2c2c1CCCC2` the value was “inactive”; for `CCNC(=S)N1CCN(S(=O)(=O)c2ccc(Cl)s2)CC1`, “inactive”; for `c1ccc(CCc2nc(-c3ccncc3)no2)cc1`, “inactive”. For `COC(=O)c1noc(C(=O)OC)c1O`, the result was inactive. With `Cc1cc(C(=O)C(C)n2cnc3c2c(=O)n(C)c(=O)n3C)c(C)n1Cc1ccco1` (stereo not drawn) the entry was “inactive”; with `O=C(COC(=O)Cn1cc(C(F)(F)F)ccc1=O)NC(=O)NC1CCCC1`, “inactive”. In the case of `O=c1c(-c2cc3ccccc3o2)coc2ccccc12`, the result was inactive. With `COC(=O)c1cc(C(O)(C(F)(F)F)C(F)(F)F)c(N=CN(C)C)s1` the entry was “inactive”; with `O=c1cc(COc2cc(Cl)c(Cl)cc2Cl)nc2ccc(Br)cn12`, “inactive”. With `NC(CSC12CC3CC(CC(C3)C1)C2)C(=O)O` (stereo not drawn) the entry was “inactive”; with `CC(N=C1NS(=O)(=O)c2ccccc21)C(=O)OC1CCOC1=O` (stereo not drawn), “inactive”. Take `Cc1cc(NC(=O)COC(=O)C2=NNC(=O)CC2)no1`: the result was inactive.
